Screening results (PubChem)
EphB4 ephrin blk – EphB4-ephrin-B2 interaction antagonists, primary screen, biochemical, TNYL-RAW peptide probe, fluorescence polarization; inhibition, % at 7 µM; actives 0.15% (n = 97,000); Ephrin type-B receptor 4 (Homo sapiens), P54760; EphB4 LBD / TNYL-RAW-Alexa532 peptide;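 active means inhibition above the screen-wide mean inhibition plus 3 SD, cut at about 15% in these data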;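 further: 0% = DMSO wells and 100% = excess unlabeled TNYL-RAW peptide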
CYP2C19 act – human CYP2C19 activators, primary screen, biochemical, luminescence; 96,000 tested, under 10 active; recombinant CYP2C19, luciferin-H EGE luminescence; stronger effect = higher value; 0 = fully inhibited enzyme, 1 = untreated enzyme; Cytochrome P450 2C19 (Homo sapiens), P33261; activation factor at 5 µM;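 active means activation factor of at least 2 at 5 µM in the primary screen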;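 further: 0 = wells with 2.5 mM tranylcypromine and 1 = vehicle-only wells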
Target sequence (P33261 whole entry, looked up): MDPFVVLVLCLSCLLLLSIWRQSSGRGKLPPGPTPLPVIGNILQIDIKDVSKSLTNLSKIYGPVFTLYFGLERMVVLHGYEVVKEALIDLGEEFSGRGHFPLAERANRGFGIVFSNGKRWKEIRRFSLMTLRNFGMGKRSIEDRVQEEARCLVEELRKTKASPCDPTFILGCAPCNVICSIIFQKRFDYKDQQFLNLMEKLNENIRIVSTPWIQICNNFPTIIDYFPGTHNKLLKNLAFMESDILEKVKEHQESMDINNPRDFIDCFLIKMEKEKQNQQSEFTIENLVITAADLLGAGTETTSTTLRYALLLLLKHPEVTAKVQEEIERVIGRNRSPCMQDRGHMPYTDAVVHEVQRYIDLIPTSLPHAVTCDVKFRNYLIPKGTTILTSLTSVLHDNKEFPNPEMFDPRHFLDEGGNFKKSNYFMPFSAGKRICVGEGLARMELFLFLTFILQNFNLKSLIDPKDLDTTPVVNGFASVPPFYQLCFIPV
CYP2C9 inh – blockers of cytochrome P450 2C9 activity – biochemical, luminescence, ADME assay, primary screen. P11712. CYP2C9 Supersomes, luciferin-H conversion. inhibition, % at 5 µM. actives 20% (n = 96,000);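 active means blocking of liver enzyme CYP2C9 beyond about 50% at 5 µM, limit read from the data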
CYP2C19 inh – blockers of cytochrome P450 2C19 activity – biochemical, luminescence, ADME assay, primary screen | P33261 | CYP2C19 Supersomes, luciferin-H EGE luminescence, 30 min | inhibition, % at 5 µM | actives 21% (n = 96,000) | AID 778, 2007;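 active means CYP2C19 inhibition above a set limit at 5 µM in the primary screen, cut at about 50% in these data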;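 further: plate controls were negative control wells for no effect and 2.5 mM tranylcypromine positive control for full effect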
CYP2C9 act – human CYP2C9 activators, primary screen, biochemical, luminescence; actives 1.4% (n = 96,000); Cytochrome P450 2C9 (Homo sapiens), P11712; activation factor at 5 µM; recombinant CYP2C9, luciferin-H conversion; stronger effect = higher value; factor 1 = untreated enzyme, 0 = blocked;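 active means activation factor of 2 or more for CYP2C9 at a 5 µM dose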;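 further: 0 = sulfaphenazole-blocked wells and 1 = vehicle-only wells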
* marks the source's active call; other numbers are inactive results; . = no result given. The list is not random: actives were taken first. Their share in the collection is about 27%.

SMILES | EphB4 ephrin blk | CYP2C19 act | CYP2C9 inh | CYP2C19 inh | CYP2C9 act
COCCOC(=O)C1=C(C)N(Cc2ccccc2)C(=O)NC1c1cccc(OC)c1OC (stereo not given) | -5 | 0 | 90* | 99* | 0.1
CCS(=O)(=O)N1Cc2ccccc2CC1C(=O)N1CCN(c2cccc(C)c2C)CC1 (stereo not given) | -8 | 0.4 | 58* | 64* | 0.4
CCOc1ccccc1NC(=O)NC1CCN(CC(=O)Nc2ccc3c(c2)OCCO3)CC1 | -11 | 0.4 | 36 | 59* | 0.6
COc1cccc(-c2cc(C(=O)NCCN3CCOCC3)no2)c1 | 2 | 1 | 8 | 4 | 0.9
Cc1cccn2cc(-c3ccc(S(=O)(=O)N4CCOCC4)cc3)nc12 | -15 | 0.9 | -8 | 12 | 1.1
O=c1nc(NCc2ccco2)sc2ncccc12 | 2 | 1.1 | 7 | -9 | 0.9
COc1cc(C=O)ccc1OCc1c(C)noc1C | 5 | 0.2 | 48 | 85* | 0.5
O=Cc1ccc(N2CCCCCC2)cc1 | 4 | 0.1 | 30 | 89* | 0.7
C#CCn1c(S(=O)(=O)Cc2ccccc2Cl)nc(-c2ccccc2)c1-c1ccccc1 | -6 | 0.9 | -5 | 13 | 1
O=C(Nc1ccc(N2CCOCC2)cc1)c1cccc(S(=O)(=O)N2CCCCC2)c1 | -5 | 1 | 10 | 2 | 0.9
COc1ccccc1CCNC(=O)c1cnn2c(C(F)F)cc(C)nc12 | . | 0.2 | -60 | 77* | 1.6
Cc1cccc(C)c1NC(=O)CSc1nnc(-c2ccoc2C)n1CCc1ccccc1 | -4 | 0.3 | 68* | 70* | 0.3
N/C(Cc1ccc(Cl)c(Cl)c1)=N\OC(=O)c1cccs1 | 6 | 0.6 | 63* | 38 | 0.4
CC(C)(C)NC(=O)C(c1ccco1)N(C(=O)Cn1nnc(-c2ccc(F)cc2)n1)c1ccccc1 (stereo not given) | -4 | . | . | . | .
CCc1ccc(CC)c(S(=O)(=O)Nc2ccc(C(=O)O)c(O)c2)c1 | -4 | 0.9 | 83* | 8 | 0.2
CCc1cccc2c(C(=O)Cn3nnc(-c4ccc(OC)c(OC)c4)n3)c[nH]c12 | 12 | 0.3 | 62* | 71* | 0.4
CCOC(=O)c1c(NC(=O)OC)sc(C(=O)N(CC)CC)c1C | -8 | 0.4 | 67* | 56* | 0.3
COc1ccc(N2CC(C(=O)OCC(=O)c3cccc(OC)c3)CC2=O)cc1 (stereo not given) | -3 | 0.8 | 42 | 15 | 0.6
CC(=C1C2C=CC1C1C(=O)NC(=O)C21)c1ccccc1 (stereo not given) | 0 | 0.2 | -18 | 79* | 1.2
c1ccc2c(c1)CCCN2Cc1nnc2n1CCCCC2 | -1 | 1 | -8 | -2 | 1.1
O=C(OC(C(=O)NCc1cccs1)c1ccccc1F)c1ccco1 (stereo not given) | -5 | . | . | . | .
Cc1cccc(-c2nc(NCCCN3CCOCC3)c3ccccc3n2)c1 | 0 | 0.4 | 84* | 60* | 0.2
COc1cc2c(cc1OC)CN(C(=O)c1cc3ccccc3oc1=O)CC2 | -16 | 0.9 | -49 | 13 | 1.5
CCc1ccc2oc(-c3cc(N)ccc3Cl)nc2c1 | . | 0.5 | 26 | 53* | 0.7
CCOC(=O)C1=C(CN2CCN(c3ccc(F)cc3)CC2)NC(=O)NC1c1cccs1 (stereo not given) | 1 | 0.1 | 91* | 88* | 0.1
SMILES | EphB4 ephrin blk | CYP2C19 act | CYP2C9 inh | CYP2C19 inh | CYP2C9 act
CSC1=C(C#N)C(c2ccccc2Cl)C(C(C)=O)=C(C)N1 (stereo not given) | -8 | . | . | . | .
COc1ccc(S(=O)(=O)N2CCCC(C(=O)O)C2)cc1 (stereo not given) | 3 | 1 | -29 | 3 | 1.3
Oc1ccc(Cl)cc1-c1cc(-c2ccco2)[nH]n1 | 5 | 0.9 | 35 | 10 | 0.7
CCOC(=O)c1c(NC(=O)CSc2nnc(Cc3ccccc3)o2)sc(C(C)=O)c1C | 0 | 0.6 | 52* | 39 | 0.5
COCCN1Cc2cccc(C(=O)Nc3c(C)cccc3C)c2C1=O | -6 | 0.6 | 25 | 42 | 0.8
COc1ccc(OC)c(C2=NOC(C(=O)N3CCN(c4ccccc4)CC3)C2)c1 (stereo not given) | -49 | 0.7 | -72 | 29 | 1.7
CON/C=C(\C=Nc1ccc(F)cc1)c1ncc(C(F)(F)F)cc1Cl | 2 | 1.1 | 21 | -15 | 0.8
COC(=O)c1ccc(CSc2nc3ccccc3c(=O)n2-c2ccc(OC)c(OC)c2)o1 | -8 | 0.1 | 96* | 94* | 0
CC(=O)C1=C(C)NC(SCC(=O)c2ccc(Cl)cc2Cl)=C(C#N)C1c1ccco1 (stereo not given) | -6 | 0 | 100* | 100* | 0
CCn1c(SC)nnc1-c1ccc(S(=O)(=O)N2CCCCC2)cc1 | 1 | . | . | . | .
COc1ccc2cc(CCNC(=O)C(C)C)c(=O)[nH]c2c1 | . | 0.9 | 10 | 6 | 0.9
COc1ccccc1CNC(=O)CCNS(=O)(=O)c1cccc2nsnc12 | 1 | 0.2 | -129 | 80* | 2.3*
COc1cccc(C(=O)N2CCN(Cc3ccccc3C(F)(F)F)CC2)c1 | -1 | 0.1 | 37 | 95* | 0.6
O=C(O)CN=C(NS(=O)(=O)c1ccc(Cl)cc1)c1ccccc1 | 7 | 1.1 | -4 | -6 | 1
Cc1cccc(C)c1OCCCCn1cnc2ccccc2c1=O | -1 | 0.8 | 53* | 19 | 0.5
CCn1nc(NS(=O)(=O)c2ccccc2)c2cc3cccc(C)c3nc21 | 3 | 0.9 | 79* | 9 | 0.2
CCCCn1c(CNC(=O)CCC)nc2ccccc21 | -7 | 0.8 | 4 | 22 | 1
Cn1cc(CN2CCc3ccccc3C2)c2ccccc21 | -7 | 0 | -40 | 96* | 1.4
COc1ccccc1C(=O)NCCn1ccc2ccccc21 | -3 | 0.1 | -5 | 88* | 1.1
Cc1onc(-c2ccccc2)c1C(=O)Nc1cccc(C#N)c1 | . | 0.4 | -4 | 55* | 1
Cc1ccc(CNc2nc3ccccc3n3nnnc23)cc1 | . | 0.8 | 11 | 21 | 0.9
Cc1ccn2c(/C=N/OCc3cccc(F)c3)c(-c3ccc(Cl)cc3)nc2c1 | 1 | 0.9 | 36 | 6 | 0.6
Cc1cc2c(s1)c1cnn(Cc3ccccc3F)c(=O)c1n2C | 3 | 0.5 | 5 | 51* | 1
Cc1ccc(CC(CC(=O)O)C(=O)NC2CCCCC2)cc1 (stereo not given) | -9 | 0.9 | 2 | 6 | 1
COc1ccc(S(=O)(=O)Nc2cc(C)c(O)cc2C(C)C)cc1 | 3 | 0 | -135 | 99* | 2.4*
